Consider 99 compounds from PubChem BioAssay AID425 (Sanford-Burnham Center for Chemical Genomics, 2006).

A word on the inhibition: it is the change of the read-out against control, counted positive when it falls.

Several values for one entry are separate records, joined by “and”; a condition that tells them apart may be missing. Equal values may be shown once. The whole screen tested about 110,000 compounds, of which about 190 (0.17%) were called active. Cut-off read from the data, not from the text of the source: active = inhibition above about 50%; inactive = the rest. What follows is part of a selection rich in actives, with near analogues and random picks from the rest. Results with a measured potency or affinity are listed apart. Some compounds were tested as several samples or in several runs, with calls that do not always agree.

Chain of Dual specificity protein phosphatase 6 (Rattus norvegicus) (Q64346 whole entry, looked up): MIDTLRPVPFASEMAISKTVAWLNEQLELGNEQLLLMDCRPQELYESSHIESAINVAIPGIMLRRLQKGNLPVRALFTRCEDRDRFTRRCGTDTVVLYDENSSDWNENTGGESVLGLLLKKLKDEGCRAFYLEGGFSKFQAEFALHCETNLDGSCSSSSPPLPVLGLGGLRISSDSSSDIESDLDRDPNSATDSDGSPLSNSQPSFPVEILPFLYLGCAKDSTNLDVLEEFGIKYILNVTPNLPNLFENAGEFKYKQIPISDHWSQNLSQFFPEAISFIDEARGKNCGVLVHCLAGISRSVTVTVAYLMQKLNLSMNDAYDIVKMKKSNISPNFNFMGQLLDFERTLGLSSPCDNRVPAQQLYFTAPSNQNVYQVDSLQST

The experiment addresses Dual specificity protein phosphatase 6 (Rattus norvegicus) (UniProt Q64346). Kind of experiment: inhibition of rat DUSP6 enzyme activity – biochemical, in vitro, primary screen (AID 425).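 Note: plate controls were vehicle for no effect and reference inhibitor for full effect.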 The note with it: recombinant MKP-3 phosphatase activity, fluorescence; at 20 µM; stronger effect = higher value.
As for `COc1ccc2c(c1OC)CN(C)CCc1cc3c(cc1C(O)C2)OCO3` (centres undefined), the inhibition is -15.6% (inactive).
The result for `COc1ccc(C2CC(=O)C3=C(C2)Nc2ccccc2NC3c2cccs2)cc1` (centres undefined) reads 3.6% (inactive); that for `CCOC(=O)c1nnn(-c2nonc2N)c1CNC(C)C`, 6.2% (inactive).
The result for `CC1=CC(=O)C=C/C1=N/OC1=C(O/N=C2/C=CC(=O)C=C2C)C(=O)c2ccccc2C1=O` reads 66% (active); that for `O=C1c2ccccc2-c2onc3ccc(Cl)c1c23`, 13.1% (inactive).
Turning to `COc1ccc(CCNC(=O)C2CCN(S(=O)(=O)N3CCCCC3)CC2)cc1OC`, the inhibition was -1.4% (inactive).
The result for `CCC(=O)N1c2ccc(S(=O)(=O)CCC(=O)N3CCn4c3nc3ccccc34)cc2CC1C` (centres undefined) reads 6.1% (inactive).
For the compound `Cc1ccc(OCC(=O)N(Cc2ccc(N(C)C)cc2)C2CCS(=O)(=O)C2)cc1` (centres undefined), the inhibition is -8.2% (inactive).
The result for `O=C1c2ccc(-c3nc4ccccc4c(=O)o3)cc2C(=O)N1c1ccc(I)cc1` reads -0.1% (inactive); that for `c1ccc2c(-n3cnnn3)cccc2c1`, -8.8% (inactive).
The result for `Cc1ccc(S(=O)(=O)N2CCN(Cc3ccccc3[N+](=O)[O-])CC2)cc1` reads 3.5% (inactive).
Consider `CCOc1ccc(N2C(=O)NC(=O)/C(=C\c3ccc(I)o3)C2=O)cc1`, for which the inhibition is 5.3% (inactive).
For `O=C1/C(=C/c2ccc(-c3ccc(Cl)cc3C(=O)O)o2)Sc2ccccc21`, the inhibition is 7.4% (inactive).
`CCOC(=O)CNC(=S)Nc1ccc(F)cc1`: the inhibition is 1.8% (inactive).
The result for `CCc1nnc(NC(=O)C2CC(=O)N(c3ccc(C)cc3)C2)s1` (centres undefined) reads -9.9% (inactive); that for `COc1ccc(OC)c(N2C(=O)NC(=O)C(=Cc3ccc(C)o3)C2=O)c1`, 3.8% (inactive).
For `CC(=O)Nc1ccc(S(=O)(=O)NN2C(=O)c3ccccc3C2=O)cc1`, the inhibition is 2.6% (inactive).
The result for `COc1ccc(OC)c(CNC(=O)COc2cc(=O)n(C)c3ccccc23)c1` reads -0.9% (inactive).
In the case of `O=C(O)c1ccc(CN2CCOCC2)cc1` it was 1.1% (inactive); in that of `O=C1c2ccccc2C(=O)c2c1c(-c1ccccc1)nn2-c1ccccc1`, 1.2% (inactive); in that of `O=C(O)c1cc(S(=O)(=O)O)ccc1O`, -4.1% (inactive).
In the case of `CCn1cc(C(=O)NC2CCC(C)CC2)c(=O)c2cc(S(=O)(=O)N3CCCCC3)ccc21` (centres undefined) it was 56.1% (active); in that of `CC(Cc1ccccc1)N=Cc1c(O)[nH]c2ccccc12` (centres undefined), 3.3% (inactive); in that of `Oc1oc(-c2ccccc2)nc1C=Nc1ccc(Cl)c2cccnc12`, 3.9% (inactive).
Turning to `Cc1ccc(C)n1-c1ccc(CC(=O)O)cc1`, the inhibition is 25.5% (inactive).
The result for `Cc1ccc2c(c1)C1C=CCC1C(c1ccc([N+](=O)[O-])cc1)N2` (centres undefined) reads 3.4% (inactive); that for `O=C1NC(=O)/C(=C\c2cc3c(cc2Br)OCO3)S1`, 1.1% (inactive).
Take `COc1ccc([N+](=O)[O-])cc1NC(=O)c1ccc(N(C)C)cc1`: the inhibition was 1.4% (inactive).
In the case of `O=S(=O)(NCc1ccc(F)cc1)c1ccc2ccccc2c1`, the inhibition is 0% (inactive).
The result for `Nc1ccc(S(=O)(=O)O)c2cccc(S(=O)(=O)O)c12` reads -2.3% (inactive).
The result for `O=C1C2=C(C(c3ccccc3)=NCCN2)C(c2ccc(O)cc2)N1c1ccccc1` (centres undefined) reads 0.2% (inactive); that for `O=C1NC(=S)N(c2ccccc2F)C(=O)/C1=C/c1ccc(Sc2ccccc2)o1`, 7.1% (inactive); that for `c1ccc(-c2nc(C3COc4ccccc4O3)cs2)cc1` (centres undefined), -4.2% (inactive).
For the compound `COc1ccc(CNS(=O)(=O)c2ccc([N+](=O)[O-])cc2)cc1`, the inhibition is -4% (inactive).
In the case of `CCOC(=O)C1(C)C=C(Nc2ccc(S(=O)(=O)Nc3nccs3)cc2)C(=O)N1c1ccccc1` (centres undefined) it was 2.7% (inactive); in that of `COc1ccc(NC(=O)Cn2nnc(C(N)=O)c2N)c(OC)c1`, -7.2% (inactive).
The result for `COc1ccccc1CNC(=O)c1ccc(NC(C)=O)cc1` reads 2.6% (inactive); that for `Cc1cc(N2C(=O)NC(=O)/C(=C\c3ccc([N+](=O)[O-])o3)C2=O)ccc1Br`, 65.5% (active).
In the case of `O=c1c2ccc(Br)c3cccc(c32)c2nc3cccc4cccc(c43)n12` it was 2.3% (inactive); in that of `CN(C)CCCNC(=O)c1ccc2sc3cc(=O)c(N)cc-3nc2c1`, 84.1% (active); in that of `COc1cc2c(=O)n(Cc3ccccc3)c(=O)n(CC(=O)C(C)(C)C)c2cc1OC`, 4% (inactive).
`CCOC(=O)Cn1nc(-c2ccccc2)nc1-c1ccccc1`: the inhibition is -8% (inactive).
In the case of `O=C1C=CC(=NS(=O)(=O)c2ccccc2)c2ccccc21` it was 68.4% (active).
On to `Cc1cc2nc3s/c(=C/c4ccc(-c5ccc(Cl)cc5)o4)c(=O)n3c2cc1C`, for which the inhibition is 0.8% (inactive).
As for `CN(C)c1ccc(/C=C2/SC(N=Nc3c(O)[nH]c4ccccc34)=NC2=O)cc1`, the inhibition was 28.7% (inactive).
The result for `O=C(COc1ccccc1[N+](=O)[O-])Nc1ccc(-c2nc3ncccc3o2)cc1` reads 16% (inactive); that for `Cc1cc(C(=O)O)ccc1-n1c(C)ccc1C`, 55% (active) and 10.8% (inactive).
The result for `COc1ccc(C2SC(C)C(=O)N2c2ccc(C)cc2)cc1` (centres undefined) reads -0.4% (inactive); that for `COc1ccc(NC(=O)/C(=C\c2ccco2)NC(=O)c2ccco2)cc1`, 4.4% (inactive); that for `O=c1/c(=C/c2ccc(-c3ccc([N+](=O)[O-])cc3Cl)o2)sc2nc3cc(Br)cnc3n12`, 1% (inactive).
The result for `O=C1/C(=C/c2cccc3ccccc23)SC(=S)N1Cc1ccco1` reads 1.1% (inactive); that for `O=c1oc2cc(O)c([N+](=O)[O-])cc2cc1-c1csc(-c2ccc(Cl)cc2)n1`, 6.8% (inactive); that for `C/C(=N\NS(=O)(=O)c1ccc(C)cc1)C(C)(C)CC(=O)O`, 0.4% (inactive).
In the case of `O=C(NCCN1CCOCC1)c1cnn2c(C(F)(F)F)cc(-c3ccc(Br)cc3)nc12`, the inhibition was -0.4% (inactive).
Regarding `O=C(Nc1ccc(NC(=O)c2ccc(-c3ccc(Br)cc3)o2)cc1)c1ccco1`, the inhibition was -1.3% (inactive).
In the case of `O=C(c1ccco1)N1CCN(S(=O)(=O)c2ccc(Br)s2)CC1` it was -14.7% (inactive).
The result for `Cc1cccc(N2CCN(C(=O)c3ccc(Cl)c(Cl)c3)CC2)c1C` reads 3.8% (inactive); that for `COc1ccc(N=Cc2ccc(O)c(OC)c2)cc1`, -0.9% (inactive).
The result for `COc1cccc(N2C(=O)C(=Cc3ccc(OC)cc3OC)C(=O)NC2=S)c1` reads 2.6% (inactive); that for `CC(=O)c1ccc(NC(=O)c2ccc(-c3ccc(Br)cc3)o2)cc1`, 10.6% (inactive); that for `O=C(O)COc1ccc2c(=O)c(-c3ccc(Cl)cc3)coc2c1`, 2% (inactive).
As to `N/C(=N/O)c1nc(N2CCCCC2)nc(N2CCCCC2)n1`, the inhibition was -8.2% (inactive).
In the case of `Cc1ccc(C)n1-c1ccc(OCC(=O)O)cc1` it was 25.7% (inactive); in that of `CN1C(=O)NC(=O)/C(=C/c2ccc(-c3ccc([N+](=O)[O-])cc3Cl)o2)C1=O`, 12% (inactive).
In the case of `Cc1c(C#N)c2nc3ccccc3n2c(=O)/c1=C\c1c(O)n(-c2ccc(Br)cc2)[nH]c1=O`, the inhibition was 2.8% (inactive).
For `Cc1ccccc1S(=O)(=O)N=C1C=CC(=O)C(Cl)=C1`, the inhibition is 3.1% (inactive).
In the case of `Cc1ccc(C=C2C(=O)NC(=S)N(c3ccccc3Cl)C2=O)o1` it was 11.8% (inactive); in that of `O=C1C=CC(=NS(=O)(=O)c2ccc(Cl)c([N+](=O)[O-])c2)C=C1`, 10.8% (inactive); in that of `Cc1nn(-c2ccccc2)c(C)c1Sc1ccc(Cl)cc1`, 74.7% (active).
The result for `COC(=O)c1c2nc3ccccc3sc-2cc(=O)c1N` reads 122% (active); that for `CCOC(=O)C1=C(C)N=c2s/c(=C\c3ccc(OCC(=O)O)cc3)c(=O)n2C1c1ccccc1` (centres undefined), 2.5% (inactive); that for `Cc1cc(Cl)c2cc(C(=O)O)ccc2n1`, 3.5% (inactive).
The result for `CC(NC(=O)C(=O)NCC1CCNCC1)c1ccccc1` (centres undefined) reads 2.1% (inactive); that for `Cc1ccc(/C(O)=C(\C#N)c2nc3ccccc3[nH]2)cc1`, 5.3% (inactive); that for `C=CCN1C(=O)/C(=C\c2cc3c(cc2[N+](=O)[O-])OCO3)SC1=S`, 124% (active).
As to `CC(=O)NN1C(=O)/C(=C/c2cc3c(cc2[N+](=O)[O-])OCO3)SC1=S`, the inhibition was 119% (active).
In the case of `CC1=C/C(=N\OC2=C(O/N=C3/C=CC(=O)C(C)=C3)C(=O)c3ccccc3C2=O)C=CC1=O` it was 42.8% (inactive); in that of `CCOC(=O)C1=C(C)N=c2s/c(=C\c3ccc(OCC)cc3)c(=O)n2C1c1ccccc1` (centres undefined), 2.8% (inactive); in that of `COC(=O)c1ccc(Nc2ncnc3c2cnn3-c2cccc(C)c2)cc1`, -5% (inactive).
Turning to `CCOc1ccc(NC(=O)CSC(N)=O)cc1`, the inhibition was -0.4% (inactive).
Regarding `O=c1/c(=C/c2ccc(-c3ccc(Cl)cc3)o2)sc2nc3ccccc3n12`, the inhibition is -1.6% (inactive).
In the case of `O=c1c[n+]([O-])c2ccccc2n1OCc1ccccc1` it was 0% (inactive); in that of `COc1cc(F)ccc1S(=O)(=O)N1CCCCCC1`, -0.1% (inactive); in that of `C=CCN1C(=O)/C(=C\c2ccc(-c3ccc([N+](=O)[O-])cc3)o2)C(=O)NC1=S`, 25.4% (inactive).
As to `O=C1NN(c2ccccc2)C(=O)/C1=C/c1ccc(-c2ccc(F)cc2)o1`, the inhibition was -3.3% (inactive).
In the case of `COc1cc(/C=N/Nc2nncc(=O)[nH]2)ccc1O` it was -0.1% (inactive); in that of `Cc1cc(C)n(Cc2ccc(C(=O)O)o2)n1`, -6.7% (inactive).
`Cc1c(Cl)ccc2c1NC(C(=O)O)C1CC=CC21` (centres undefined): the inhibition is 107% (active).
Consider `COC(=O)c1ccc(C(=O)OC)c(N)c1`, for which the inhibition is -12.2% (inactive).
The result for `Cc1cc2nc(-c3ccc(SCC(=O)N4CCOCC4)nc3)[nH]c2cc1C` reads 3.3% (inactive); that for `O=C1c2ccccc2-c2onc3ccc(NC4CCCCC4)c1c23`, -1.7% (inactive).
Consider `COc1ccc(S(=O)(=O)/N=C2\C=C(Br)C(=O)c3ccccc32)cc1`, for which the inhibition is 97.9% (active).
The result for `CCCCCCCCNC(=O)CCC(=O)O` reads -1.5% (inactive); that for `O=C(O)c1cc(-c2ccc(/C=N/Nc3ccc([N+](=O)[O-])cn3)o2)ccc1Cl`, 7.3% (inactive).
As for `Cc1cc(Cl)ccc1OCCCC(=O)NC1CCN(C)CC1`, the inhibition is -4.9% (inactive).
The result for `O=C(O)c1cccc(NC2=C(Cl)C(=O)N(c3ccc(Cl)cc3)C2=O)c1` reads 7.4% (inactive); that for `CCCCCC1NC(=O)NC1CCCCCC(=O)O` (centres undefined), -4.9% (inactive).
As for `O=C1c2ccccc2-c2onc3ccc(Oc4ccc(Cl)cc4)c1c23`, the inhibition was 92.2% (active).
In the case of `CCn1cc(C(C)NC(=O)COc2ccc(Cl)cc2C)c(C)n1` (centres undefined) it was -4% (inactive).
